Measured values: paper PMC4552634, “A New Set of Chemical Starting Points with Plasmodium falciparum Transmission-Blocking Potential for Antimalarial Drug Discovery” (PLoS ONE, 2015)
Where two headings read alike, the source gives them in different places. Hit rate of the full screen: of about 13,000 compounds, about 3,200 (25%) showed an effect of 50% or more. Some of the results follow.

Test system: P. falciparum stage V gametocytes
Set-up: BacTiter-Glo ATP luminescence viability of purified stage V gametocytes in 384-well plates, per cent inhibition versus DMSO

SMILES | % Inhibition (48 h, 5 µM; inhibitor) [%] | % Inhibition (48 h, 5 µM, inhibitor) [%]
O=P(O)(O)Oc1c(Br)cc(Br)cc1-c1cc(Br)cc(Br)c1O [TCMDC-131736] | 1.085 | 
COc1ccccc1CC(C)NCC(O)c1cccc(Cl)c1 (stereo not drawn) [TCMDC-131497] | -23.86 | 
COc1cc(NCCCNC(=O)c2cn(Cc3ccccc3)c3ccccc23)nc2ccccc12 [TCMDC-140140] | 60.42 | 
CN(C)CCC(=O)c1ccccc1 [TCMDC-125532] | 42.07 | 
Cc1ccc(CC(C)NCC(O)c2cccc(C(F)(F)F)c2)cc1F (stereo not drawn) [TCMDC-131520] | 16.03 | 
COc1ccc(OCCn2cc(C(=O)c3ccco3)c3ccccc32)cc1 [TCMDC-124425] | 55.18 | 
O=C(c1ccco1)c1cn(CCOc2ccccc2)c2ccccc12 [TCMDC-124426] | -19.68 | 
Cc1ccc(CC(C)NCC(O)c2cccc(Cl)c2)cc1F (stereo not drawn) [TCMDC-131522] | 25.69 | 
CC[C@H]1CN2CCc3cc(OC)c(OC)cc3[C@@H]2C[C@@H]1C[C@H]1NCCc2c1cc(OC)c(O)c2I [TCMDC-131829] | 88.82 | 
CC[C@H]1CN2CCc3cc(OC)c(OC)cc3[C@@H]2C[C@@H]1C[C@H]1NCCc2c1cc(OC)c(O)c2Cl [TCMDC-131802] | 83.05 | 
CC[C@H]1CN2CCc3cc(OC)c(OC)cc3[C@@H]2C[C@@H]1C[C@H]1NCCc2c1cc(OC)c(OC)c2Br [TCMDC-131803] | 73.47 | 
COc1ccc(NC(=O)NCC2CCCN(CCCCCNC(=O)/C=C/c3ccc(Cl)c(Cl)c3)C2)c(OC)c1 (stereo not drawn) [TCMDC-139520] | -54.43 | 
Cc1ccc(CC(C)NC[C@H](O)c2cccc(Cl)c2)cc1 (stereo partly drawn) [TCMDC-131434] |  | 17.71
Cc1ccc(CC(C)NCC(O)c2cccc([N+](=O)[O-])c2)cc1 (stereo not drawn) [TCMDC-131459] | 42.66 | 
CC(O)C1CCCCN1C(=O)c1cccc(-c2ccc(-c3nc4cc(F)ccc4[nH]3)cc2)c1 (stereo not drawn) [TCMDC-132337] | -4.748 | 
CC(Cc1ccc(C(C)(C)C)cc1)NCC(O)c1ccccc1 (stereo not drawn) [TCMDC-131461] | -2.665 | 
COc1cccc(CC(C)NCC(O)c2cccc(Cl)c2)c1 (stereo not drawn) [TCMDC-131508] | -2.665 | 
COc1ccc(CC(C)NCC(O)c2cccc(C(F)(F)F)c2)cc1 (stereo not drawn) [TCMDC-131471] | 20 | 
Cc1c(C(=O)N[C@@H](C)c2ccccc2)c2cc(O)c(Br)cc2n1C1CCCCC1 [TCMDC-135454] | -62.04 | 
COc1c(F)cc(CC(C)NCC(O)c2cccc(Cl)c2)cc1F (stereo not drawn) [TCMDC-131518] | 14.1 | 
N=c1c2c(n(Cc3ccc(Cl)cc3Cl)c3c1CCC3)CCCC2 [TCMDC-125310] | 74.48 | 
COc1ccc(NC(=S)NC(NC(=O)CF)C(Cl)(Cl)Cl)cc1[N+](=O)[O-] (stereo not drawn) [TCMDC-124240] | -10.17 | 
CCC1=C[C@@H]2CN(C1)Cc1c([nH]c3ccccc13)[C@@](C(=O)OC)(c1cc3c(cc1OC)N(C)[C@H]1[C@@](O)(C(=O)OC)[C@H](O)[C@]4(CC)C=CCN5CC[C@]31[C@@H]54)C2 [TCMDC-137769] | 33.28 | 

SMILES | % Inhibition (48 h, 5 µM; inhibitor) [%] | % Inhibition (48 h, 5 µM, inhibitor) [%]
Cl.c1ccc2c(NCCCCCCNc3c4ccccc4nc4ccccc34)c3ccccc3nc2c1 [TCMDC-124285] | 125.5 | 
Cl.c1ccc2c(NCCCCCCCCCNc3c4ccccc4nc4ccccc34)c3ccccc3nc2c1 [TCMDC-124286] | 134.6 | 
C#CCN1CCC2=C(C1)c1c(O)cc(C(C)C(C)CCc3ccc(F)cc3)cc1OC2(C)C (stereo not drawn) [TCMDC-125707] | -44.99 | 
Cc1ccc(CC(C)NCC(O)c2cccc(C(F)(F)F)c2)cc1 (stereo not drawn) [TCMDC-131476] |  | 12.88
COc1cc2c(cc1OC)CN(CCCCNC(=O)c1ccc(NC(=O)c3cc(Cl)cc(Cl)c3)cc1)CC2 [TCMDC-138217] | -10.96 | 
COc1ccc(CC(C)NCC(O)c2cccc(C(F)(F)F)c2)cc1F (stereo not drawn) [TCMDC-131490] | 18.55 | 
C=Cc1cc(OC)c2c(c1)c(=O)oc1c2cc(OC)c2c(O)ccc([C@H]3O[C@H]([C@H](C)O)[C@H](O)[C@H]3O)c21 [TCMDC-141972] | 49.56 | 
CC(=O)Nc1ccc(OCCN(CC(F)(F)F)c2ccc(C#N)cc2C(F)(F)F)cc1 [TCMDC-135848] | 17.4 | 
NC(N)=NC(=O)Nc1cc(Br)c(Cl)c(Br)c1 [TCMDC-137464] | 72.05 | 
CCC1(C)CC(CCNCc2ccccc2O)(c2ccc(F)cc2)CCO1 (stereo not drawn) [TCMDC-124006] | -8.682 | 
COc1ccc(CC(C)NCC(O)c2cccc(Cl)c2F)cc1 (stereo not drawn) [TCMDC-131488] | 21.97 | 
COc1cc(NC(=O)/C=C/c2cc3ccccc3n2C)ccc1OCCN(C(C)C)C(C)C [TCMDC-139900] | 118 | 
Cc1ccc(CC(C)NCC(O)c2cccc(C(F)(F)F)c2)cc1 (stereo not drawn) [TCMDC-131450] |  | 20.44
Cc1ccc(CC(C)(C)NCC(O)c2cccc(C(F)(F)F)c2)cc1 (stereo not drawn) [TCMDC-131445] | -8.892 | 
CC[C@H]1CN2CC[C@H]1C[C@@H]2[C@@H](O)c1ccnc2ccccc12 [TCMDC-125880] | 69.34 | 
CCCN(CCC)CCOC(=O)C(OCC)(c1ccccc1)c1ccccc1 [TCMDC-131392] | -25.5 | 
COc1ccc2[nH]cc(C3=CCN(Cc4ccccc4)CC3)c2c1 [TCMDC-139048] | -90.48 | 
CC(Cc1ccc(SC(C)(C)C)cc1)NCC(O)c1cccc(Cl)c1 (stereo not drawn) [TCMDC-131492] | -3.8 | 
CC(C)N(C)C(=O)n1cnc(S(=O)(=O)C2CC3CCC2C3)n1 (stereo not drawn) [TCMDC-134379] | 65.83 | 
O=C(NC1CCC(CN2CCC(c3c[nH]c4ccccc34)CC2)CC1)C1(O)c2ccccc2-c2ccccc21 (stereo not drawn) [TCMDC-139901] | 25.48 | 
Cc1nc2ccccn2c1C1(O)C(=O)Nc2c(Cl)cc(Cl)cc21 (stereo not drawn) [TCMDC-124526] | 6.508 | 
COc1ccc(CC(C)NCC(O)c2ccc(Cl)c(Cl)c2)cc1 (stereo not drawn) [TCMDC-131514] | 0.9057 | 
